According to PubChem BioAssay:
Values joined by “and” are separate entries in the source; they are usually repeats but may differ in a detail not shown here. Equal entries are not always repeated.

What was measured:
[1] = test system: Human papillomavirus type 1a protein E7 (residues 44-93); assay: small molecules binding HPV E7 44-93 – biochemical, small-molecule microarray, residues 44-93, 635 nm fluorescence, primary screen (AID 1108); details: fluorescence 635 nm, higher = more signal;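 also: E7 fragment applied at 1 µg/mL in TBST for 1 h at 4 C; score combines spot fluorescence with its signal to noise ratio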
[2] = hepatitis C replication reporter changes, two-sided – Huh7 cells, luciferase reporter, HCV replication inhibitor project, primary screen (AID 1109); details: Huh7 HCV replicon luciferase reporter, 48 h; higher = more signal;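 also: huh7 hepatoma cells harbouring a luciferase neomycin HCV replicon reporter; luciferase luminescence as measure of HCV replicon replication; test concentration not given here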
[3] = target: Left-right determination factor 2 (Homo sapiens) (UniProt O00292); assay: small molecules binding LEFTY2 protein – biochemical, small-molecule microarray, 635 nm fluorescence scan, primary screen (AID 1110); details: higher = more signal
[4] = target: Calmodulin-1 (Homo sapiens) (UniProt P0DP23); assay: small molecules binding calmodulin-1 with EGTA – biochemical, small-molecule microarray, Cy5-labelled CALM1, profiling panel (AID 1111); details: Cy5-CALM1 binding fluorescence, higher = more signal;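 also: labelled calmodulin applied in Tris saline Tween buffer holding calcium plus EGTA and DTT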
[5] = target: Calmodulin-1 (Homo sapiens) (UniProt P0DP23); assay: small molecules binding Ca-loaded calmodulin-1 – biochemical, small-molecule microarray, Cy5-labelled CALM1, plus calcium, artefact control for SMM control-protein annotation, profiling panel (AID 1112); details: Cy5-CALM1 binding fluorescence, higher = more signal;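 also: score merges spot fluorescence with signal to noise from triplicate slides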
[6] = probe aWnt5a binding to arrayed compounds – biochemical, biotinylated probe, 635/667 nm fluorescence, primary screen (AID 1113); details: small-molecule microarray, higher = more signal;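 also: score merges 667 nm fluorescence intensity with signal-to-noise per printed feature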
[7] = probe aShh binding to arrayed compounds – biochemical, biotinylated probe, 635/667 nm fluorescence, primary screen (AID 1114); details: small-molecule microarray, higher = more signal;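 also: probe is biotin-labelled aShh protein from a stem cell growth factor screen; measures binding of labelled protein to compounds printed on the slide; score merges feature fluorescence at 667 nm with signal-to-noise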
[8] = probe aNog binding to arrayed compounds – biochemical, biotinylated probe, 635/667 nm fluorescence, primary screen (AID 1115); details: small-molecule microarray, higher = more signal;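 also: probe is biotinylated aNog protein used at 0.15 µg/mL for 1 h at 4 C; z-score combines 667 nm fluorescence of each spot with its signal to noise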
[9] = target: Torsin-1A-interacting protein 1 (Homo sapiens) (UniProt Q5JTV8); assay: compound microarray binding of lysate hLAP1 – cell lysate, small-molecule microarray, COS7 lysate, 635/667 nm fluorescence, primary screen (AID 1116); details: 635 nm fluorescence, higher = more signal
[10] = target: Alpha-bungarotoxin (Bungarus multicinctus) (UniProt P60615); assay: compounds binding labelled alpha-BTX control protein – biochemical, small-molecule microarray, Alexa647 label, 635/667 nm fluorescence, artefact control for SMM control protein annotation, profiling panel (AID 1117); details: alpha-BTX-A647 binding fluorescence, higher = more signal
Sequence of Alpha-bungarotoxin (Bungarus multicinctus) (P60615 whole entry, looked up): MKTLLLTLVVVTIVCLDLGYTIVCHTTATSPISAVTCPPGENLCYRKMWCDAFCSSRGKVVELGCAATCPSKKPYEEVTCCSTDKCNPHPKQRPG

Sequence of Torsin-1A-interacting protein 1 (Homo sapiens) (Q5JTV8 whole entry, looked up): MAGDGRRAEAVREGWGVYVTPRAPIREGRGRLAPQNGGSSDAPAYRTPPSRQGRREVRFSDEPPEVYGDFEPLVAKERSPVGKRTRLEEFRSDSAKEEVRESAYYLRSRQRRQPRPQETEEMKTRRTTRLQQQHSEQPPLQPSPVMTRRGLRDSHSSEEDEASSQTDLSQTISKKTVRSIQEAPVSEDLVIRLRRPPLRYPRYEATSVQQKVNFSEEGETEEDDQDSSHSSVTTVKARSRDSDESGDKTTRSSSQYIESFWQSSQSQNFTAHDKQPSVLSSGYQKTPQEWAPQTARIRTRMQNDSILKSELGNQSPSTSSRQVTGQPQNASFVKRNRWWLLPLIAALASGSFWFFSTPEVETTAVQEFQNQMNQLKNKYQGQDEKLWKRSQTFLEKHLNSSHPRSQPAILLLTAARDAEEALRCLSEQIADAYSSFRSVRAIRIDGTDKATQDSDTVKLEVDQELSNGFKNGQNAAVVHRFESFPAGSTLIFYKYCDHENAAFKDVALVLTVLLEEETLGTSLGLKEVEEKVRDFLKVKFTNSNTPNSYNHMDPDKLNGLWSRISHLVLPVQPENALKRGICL
Sequence of Left-right determination factor 2 (Homo sapiens) (O00292 whole entry, looked up): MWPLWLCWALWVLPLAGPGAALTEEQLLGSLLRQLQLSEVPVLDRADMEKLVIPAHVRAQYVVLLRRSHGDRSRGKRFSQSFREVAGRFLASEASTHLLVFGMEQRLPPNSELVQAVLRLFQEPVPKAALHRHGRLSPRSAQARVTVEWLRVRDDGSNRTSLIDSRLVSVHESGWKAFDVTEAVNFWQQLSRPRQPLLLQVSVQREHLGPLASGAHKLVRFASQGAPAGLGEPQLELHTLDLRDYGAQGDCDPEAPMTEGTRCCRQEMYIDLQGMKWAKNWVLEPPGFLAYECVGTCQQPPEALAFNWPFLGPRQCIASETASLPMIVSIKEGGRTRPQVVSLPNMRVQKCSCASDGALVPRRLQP

Compound | composite z-score [1] | z-score [2] | composite z-score [3] | composite z-score [4] | composite z-score [5] | composite z-score [6] | composite z-score [7] | composite z-score [8] | composite z-score [9] | composite z-score [10]
COC(=O)C1=C(C)N(Cc2ccccc2)[C@]23O[C@](C(=O)OC)(C(=O)N2[C@@H]1c1ccccc1)[C@H]1C(=O)N(c2ccccc2)C(=O)[C@H]13 | -0.167 and 0.131 | -0.716 and -0.479 | 0.688 and 0.613 | 0.361 and -0.212 | -0.298 and -0.362 | -0.197 and -0.0882 | -0.304 and -0.0066 | -0.341 and 0.0299 | -0.233 and 0.633 | 1.34 and 1.08
C=CCN(Cc1ccccc1)C(=O)C1N(c2c(Cl)cccc2CO)C(=O)C2C(C(=O)O)C3C=CC21O3 (stereo not given) | -2.6 and -0.99 | -0.431 and -0.961 | -3.36 and -2.65 | -0.998 and -0.846 | 0.686 and 0.031 | -0.215 and -0.291 | -0.221 and -0.0866 | -0.261 and -0.281 | -0.74 and -0.831 | -2.7 and -1.89
C=CCN(C(=O)C1N(CCOCCO)C(=O)C2C(C(=O)O)C3C=CC21O3)C(C)(C)C (stereo not given) | -1.22 and -1.53 | 0.178 and 0.975 | -4.53 and -1.35 | -0.219 and -0.133 | 0.785 and 0.498 | -0.27 and -0.352 | -0.138 and -0.214 | -0.158 and -0.509 | -1.53 and -1.78 | -0.606 and -0.737
CO[C@H]1COC(=O)CC=C[C@@H](C)COC(=O)[C@@H](OCc2ccccc2)C=C[C@@H]1C | -0.418 | -0.0629 | 1.32 | -0.779 | -2.05 | -0.34 | 0.149 | -0.378 | 0.417 | 0.205
CCOC(=O)NN=C1C[C@@H](O)[C@@H](O)[C@@H]2[C@@H]3C(=O)N(Cc4ccc5c(c4)OCO5)C(=O)[C@@H]3CC[C@@H]12 | 0.431 | -0.398 | -0.0145 | 0.257 | -0.727 | -0.006 | -0.0011 | -0.252 | 0.629 | 0.619
CCCCN1CC=CC23O[C@@H]4C=CCCOC(=O)C4[C@H]2C(=O)N(C(C)CO)[C@@H]3C1=O (stereo not given in full) | 0.228 and -0.107 | -0.797 and -0.144 | -0.321 and 0.0741 | -0.495 and 0.257 | -0.396 and 0.473 | -0.0403 and -0.154 | 0.171 and 0.0637 | 0.179 and 0.0775 | -0.19 and 0.191 | -0.44 and -0.137
CC[C@@H]1C(Sc2ccccc2)C(C(=O)O)[C@H](c2ccc(C)cc2)N1S(=O)(=O)c1ccc(C)cc1 (stereo not given in full) | 1.1 and 1.34 | -0.17 and -0.556 | -0.311 and 0.047 | 1.98 and 1.65 | 0.345 and 0.527 | 0.138 and 0.155 | 0.108 and 0.116 | 0.942 and 0.002 | 1.06 and 1.19 | 0.836 and 1.14
CC(C)=NOCc1ccc(-c2cn([C@@H]3COC[C@H]3O)nn2)cc1 | -0.0942 | 0.28 | 0.679 | 0.676 | -0.358 | -0.143 | -0.17 | -0.248 | 0.507 | -0.175
C=CCN(CCCCC)C(=O)C1N(c2c(Cl)cccc2CO)C(=O)C2C(C(=O)O)C3C=CC21O3 (stereo not given) | -0.495 and -1.04 | -1.62 and -0.992 | -1.3 and -3.32 | -0.522 and -1.03 | 0.639 and 0.545 | -0.292 and -0.23 | -0.214 and -0.262 | 0.0029 and 0.0473 | 0.443 and -0.697 | -1.91 and -1.04
C=CC[C@H](O)c1ccc(OCCO)cc1 | -0.664 and -3.44 | -0.921 and 0.924 | -0.774 and -0.827 | -1.14 and -0.814 | 0.237 and 0.234 | -0.176 and -0.139 | -0.221 and -0.288 | -0.0144 and 0.419 | -0.24 and -1.3 | 2.4 and -0.101
CCCNC(=O)OC[C@H]1O[C@H](CCON=C(C)CCN2CCc3nc(-c4ccccc4)c(-c4ccccc4)cc3C2)C=C[C@@H]1Oc1ccc(OC)cc1 | 0.518 | -3.28 | 0.135 | -0.0233 | -0.0536 | -0.0535 | -0.0299 | -0.321 | 0.32 | 0.316
Cc1ccc(S(=O)(=O)N[C@@H]2COC(=O)CC=C[C@@H](C)[C@@H]3C=C[C@H](O)[C@@H](COC(=O)CC=C[C@H]2C)O3)cc1 | -0.813 and -0.0304 | -0.606 and -1.32 | 1.21 and 0.343 | -0.657 and -0.267 | -1.1 and -0.778 | -0.172 and -0.0044 | -0.0977 and -0.0035 | -0.0965 and -0.116 | 0.11 and 0.433 | -0.268 and 0.391
C=CCN(C(=O)C(c1cccs1)N(C(=O)/C=C\C(=O)O)c1c(Cl)cccc1CO)C(C)(C)C (stereo not given) | -1.05 and -0.821 | -0.814 and -1.62 | -4.4 and -3.37 | -1.1 and -0.796 | 0.802 and 0.271 | -0.304 and -0.202 | -0.0769 and -0.138 | -0.263 and -0.036 | -1.05 and -1.62 | -1.29 and -1.31
C[C@@H]1CC[C@H]2C(=O)N3[C@@H](CC[C@@H](C)[C@@H]3c3ccc(-c4ccco4)cc3)C(=O)N2[C@H]1c1ccc(-c2ccco2)cc1 | -0.496 and 0.292 | -0.207 and -0.734 | 0.714 and 1.31 | 1.07 and -0.328 | -0.355 and -1.5 | -0.113 and 0.0579 | 0.166 and -0.0626 | 0.274 and 0.223 | 1.07 and 0.704 | 1.92 and 3.43
COC(=O)c1c2oc(c1C(=O)OC)C(=O)N[C@@H](Cc1ccccc1)Cn1cc(nn1)C1(CCCCC1)NC(=O)N[C@H](CO)CC2 | 0.773 and 0.664 | -0.16 and -0.583 | 0.564 and 0.328 | 0.0754 and -0.157 | 0.0102 and -0.607 | -0.0403 and -0.0924 | 0.0684 and -0.0904 | -0.0604 and 0.149 | 2.36 and 0.399 | 1.53 and 0.281
C=CCN(Cc1ccccc1)C(=O)C1N(c2ccc(CCO)cc2)C(=O)C2C(C(=O)O)C3C=CC21O3 (stereo not given) | -0.864 and -3.61 | 0.677 and 0.514 | -2.68 and -3.26 | -0.279 and -1.04 | 0.428 and -0.184 | -0.195 and -0.0792 | 0.149 and -0.0035 | -0.152 and 0.784 | -0.958 and -1.58 | -1.48 and 0.899
CCOC(=O)CCN1C(=O)[C@H]2[C@H]3[C@H](O)[C@H](O)CC(=NNC(=O)OCC)[C@@H]3CC[C@H]2C1=O | 0.582 | 0.374 | 0.354 | 0.0089 | -1.05 | 0.0511 | -0.273 | 0.0234 | -0.0895 | 0.353
CCOC(=O)C[C@H]1[C@H](OC(=O)c2ccccc2-c2ccccc2)[C@@H](NC(=O)Cc2ccc(OC)cc2)c2cc(OCCCO)ccc2N1C(=O)c1ccc2ccccc2n1 | 0.005 and 0.188 | -1.38 and -0.367 | 0.417 and 0.0866 | 0.174 and 1.45 | 0.141 and 0.318 | 0.0031 and 0.0512 | -0.0681 and -0.0146 | 0.0926 and -0.111 | 0.032 and 0.747 | 0.572 and 0.924
COCn1c2ccccc2c2nnc(C(C)=O)nc21 | -0.421 and 0.238 | -0.366 and 0.141 | 0.486 and 0.305 | -0.338 and -0.015 | -0.462 and -0.409 | -0.182 and -0.124 | -0.282 and -0.0769 | -0.294 and -0.158 | 0.184 and 0.0111 | 0.0727 and 0.378
CN1C(=O)C2CC=C([C@H]3Oc4ccccc4S(=O)(=O)N4CCC[C@@H]34)CC2C1=O (stereo not given in full) | -1.21 and -1.99 | -0.539 and -0.95 | -0.356 and 0.11 | -0.931 and -0.686 | -0.803 and -0.798 | -0.1 and -0.0125 | -0.0553 and -0.0146 | -0.172 and -0.324 | 0.0203 and 0.0568 | 0.0847 and -0.814
C=CCN(CCCCC)C(=O)C1N(C(C)(C)CO)C(=O)C2C(C(=O)O)C3C=CC21O3 (stereo not given) | -2.03 and -0.698 | -0.954 and -0.659 | -1.51 and -1.83 | -0.569 and -0.284 | 0.515 and 1.07 | -0.297 and -0.176 | -0.0626 and -0.138 | -0.0809 and 0.274 | -1.47 and -0.47 | -1.26 and -2.68
CCCCCN1CC=CC23O[C@@H]4C=CCCOC(=O)C4[C@H]2C(=O)N(C(C)CO)[C@@H]3C1=O (stereo not given in full) | 0.439 and 1.12 | -1.79 and 1.05 | -0.151 and -0.907 | -0.858 and 0.167 | -0.707 and -0.806 | -0.357 and -0.28 | -0.223 and -0.0035 | -0.789 and -0.301 | -0.759 and 2.57 | -0.342 and 0.335
